Data taken from PubChem BioAssay (NCI).
About 79,000 compounds went through this panel and 15% of them were active in at least one assay; those are over-represented in the sample as a whole. Activity calls are given as the source filed them. Cut-off read from the data, not from the text of the source: active = growth inhibition above about 70%; inactive = the rest.

How the values were obtained:
[1] = NCI Yeast Anticancer Drug Screen. Data for the rad50 strain (AID 155);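 note: 0% = growth of vehicle-only cultures of the same strain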; conditions: S. cerevisiae rad50 strain growth inhibition, active compounds read high
How it was run: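 Cells are treated with compound, grown, and their growth is then scored against vehicle-only cultures of the same repair-deficient yeast strain.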

[2] = NCI Yeast Anticancer Drug Screen. Data for the mec2-1 strain (AID 157); conditions: S. cerevisiae mec2-1 strain, active compounds read high
How it was run: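 Vehicle-treated cultures served as reference for growth inhibition of compound-exposed mec2-1 yeast.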

[3] = NCI Yeast Anticancer Drug Screen. Data for the sgs1 mgt1 strain (AID 161);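 note: 0% = growth of cultures given vehicle only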; conditions: S. cerevisiae sgs1 mgt1 strain, active compounds read high
How it was run: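 Inhibition of yeast growth, normalised to vehicle-treated controls, is reported for a strain bearing genetic alterations in DNA damage repair.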

[4] = NCI Yeast Anticancer Drug Screen. Data for the cln2 rad14 strain (AID 165);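 note: 0% = growth equal to vehicle treated cultures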; conditions: S. cerevisiae cln2 rad14 strain, active compounds read high
How it was run: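 Each compound was tested on cln2 rad14 yeast. Inhibition of growth was calculated against vehicle-exposed controls.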

[5] = NCI Yeast Anticancer Drug Screen. Data for the bub3 strain (AID 167); conditions: S. cerevisiae bub3 mutant strain, active compounds read high
How it was run: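 Part of a panel of yeast mutants defective in DNA damage repair or cell cycle regulation. Each strain is grown with compound, and inhibition is calculated relative to solvent-treated cultures.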

[6] = NCI Yeast Anticancer Drug Screen. Data for the mlh1 rad18 strain (AID 175); conditions: S. cerevisiae mlh1 rad18 strain growth inhibition, active compounds read high
How it was run: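 Vehicle-treated cultures served as the reference for growth inhibition in a yeast strain carrying DNA damage repair alterations exposed to each compound.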

[7] = at 5.0 µM (retest, dose inferred, filed as 0.5)
[8] = at 50.0 µM (retest, dose inferred, filed as 5.0)

Measured: growth inhibition

Clc1ccccc1CN1COc2c(cc(Cl)c3cccnc23)C1
inactive: [1]; [7] 21% | [2]; [7] 6% | [4]; [7] 6% | [5]; [7] 61%
active: [1]; [8] 99% | [1]; at 50.0 µM 98.6% | [2]; [8] 99% | [2]; at 50.0 µM 99.5% | [3]; [7] 87% | [3]; [8] 100% | [3]; at 50.0 µM 99.4% | [4]; [8] 99% | [4]; at 50.0 µM 98.8% | [5]; [8] 99% | [5]; at 50.0 µM 99.3% | [6]; [7] 97% | [6]; [8] 99% | [6]; at 50.0 µM 99%

Oc1ccc(SCc2cc(O)ccc2O)cc1
active: [1]; [8] 93% | [1]; at 50.0 µM 86% | [2]; [8] 73% | [2]; at 50.0 µM 91.2% | [3]; at 50.0 µM 84.5% | [5]; [8] 73% | [5]; at 50.0 µM 86.7% | [6]; [8] 86% | [6]; at 50.0 µM 82.1%
inactive: [1]; [7] 9% | [2]; [7] 8% | [3]; [7] -17% | [3]; [8] 48% | [4]; [7] -13% | [4]; [8] 69% | [4]; at 50.0 µM 66% | [5]; [7] -26% | [6]; [7] 10%

COc1ccc(/C=C2\Sc3scc(-c4ccc([N+](=O)[O-])cc4)[n+]3C2=O)cc1OC
active: [5]; at 50.0 µM 83%
inactive: [1]; [7] 3% | [1]; [8] 4% | [1]; at 50.0 µM 39.3% | [2]; [7] -6% | [2]; [8] 20% | [2]; at 50.0 µM 55% | [3]; [7] -3% | [3]; [8] 11% | [3]; at 50.0 µM 66% | [4]; [7] 0% | [4]; [8] -4% | [4]; at 50.0 µM 28.6% | [5]; [7] 9% | [5]; [8] 16% | [6]; [7] 3% | [6]; [8] 12% | [6]; at 50.0 µM 65.8%

COc1ccc2ccc(/C=C/[N+](=O)[O-])cc2c1OC
active: [1]; [8] 98% | [2]; [8] 99% | [2]; at 50.0 µM 88.2% | [3]; [8] 99% | [4]; [8] 99% | [5]; [8] 99% | [5]; at 50.0 µM 85.3% | [6]; [8] 98%
inactive: [1]; [7] 48% | [1]; at 50.0 µM 55.1% | [2]; [7] 40% | [3]; [7] 53% | [3]; at 50.0 µM 34.8% | [4]; [7] 41% | [4]; at 50.0 µM 37.9% | [5]; [7] 67% | [6]; [7] 37% | [6]; at 50.0 µM 67.6%

Nc1nc(SCc2ccccc2)c2ncn(CCCl)c2n1
active: [4]; at 50.0 µM 70.3%
inactive: [1]; [7] -3% | [1]; [8] 0% | [1]; at 50.0 µM 1.4% | [2]; [7] -4% | [2]; [8] 2% | [2]; at 50.0 µM 15.3% | [3]; [7] -9% | [3]; [8] 1% | [3]; at 50.0 µM 17.6% | [4]; [7] -4% | [4]; [8] -1% | [5]; [7] -2% | [5]; [8] -7% | [5]; at 50.0 µM -2.15% | [6]; [7] -2% | [6]; [8] 3% | [6]; at 50.0 µM 20.9%

CN(C)C(=S)SN(C)C(=O)Nc1ccccc1
inactive: [1]; [7] -5% | [2]; [7] -7% | [3]; [7] -6% | [4]; [7] -13% | [4]; at 50.0 µM -9% | [5]; [7] -4% | [6]; [7] -3%
active: [1]; [8] 96% | [1]; at 50.0 µM 70.3% | [2]; [8] 96% | [2]; at 50.0 µM 73% | [3]; [8] 96% | [3]; at 50.0 µM 94% | [4]; [8] 95% | [5]; [8] 95% | [5]; at 50.0 µM 92.2% | [6]; [8] 96% | [6]; at 50.0 µM 86.1%

C/C(=N\NC(=S)N1CCN(C2CCCCC2)CC1)c1ccccn1
inactive: [1]; [7] -3% | [1]; [8] 64% | [2]; [7] -14% | [3]; [7] -4% | [4]; [7] 12% | [4]; [8] 59% | [5]; [7] -16% | [5]; [8] 51% | [6]; [7] 15%
active: [1]; at 50.0 µM 99% | [2]; [8] 76% | [2]; at 50.0 µM 98.7% | [3]; [8] 98% | [3]; at 50.0 µM 98.5% | [4]; at 50.0 µM 97.1% | [5]; at 50.0 µM 96.6% | [6]; [8] 85% | [6]; at 50.0 µM 95.7%

C=CCNC(=S)N/N=C/c1nccc(-c2ccccc2)c1C
inactive: [1]; [7] 37% | [2]; [7] 29% | [3]; [7] 46% | [4]; [7] 38% | [5]; [7] 54% | [6]; [7] 24%
active: [1]; [8] 96% | [1]; at 50.0 µM 73.3% | [2]; [8] 97% | [2]; at 50.0 µM 81.6% | [3]; [8] 96% | [3]; at 50.0 µM 82% | [4]; [8] 94% | [4]; at 50.0 µM 84.7% | [5]; [8] 95% | [5]; at 50.0 µM 84.5% | [6]; [8] 93% | [6]; at 50.0 µM 78.5%

COc1cc(-c2ccc(-[n+]3nc(Cc4ccc5c(c4)OCO5)nn3-c3ccccc3)c(OC)c2)ccc1-[n+]1nc(Cc2ccc3c(c2)OCO3)nn1-c1ccccc1
inactive: [1]; [7] 4% | [1]; [8] 41% | [1]; at 50.0 µM 68.8% | [2]; [7] 1% | [2]; [8] 46% | [3]; [7] 1% | [3]; [8] 49% | [4]; [7] 2% | [4]; [8] 22% | [4]; at 50.0 µM 37.1% | [5]; [7] -1% | [5]; [8] 60% | [6]; [7] 2%
active: [2]; at 50.0 µM 91.9% | [3]; at 50.0 µM 92.6% | [5]; at 50.0 µM 83.4% | [6]; [8] 79% | [6]; at 50.0 µM 91.4%

COc1ccc(CSC(=S)Nc2ccc(SC)c(Cl)c2)cc1
inactive: [1]; [7] 50% | [2]; [7] 23% | [3]; [7] 62% | [4]; [7] -10% | [5]; [7] 16% | [6]; [7] 65%
active: [1]; [8] 90% | [1]; at 50.0 µM 96.4% | [2]; [8] 96% | [2]; at 50.0 µM 98.1% | [3]; [8] 94% | [3]; at 50.0 µM 97% | [4]; [8] 88% | [4]; at 50.0 µM 94.5% | [5]; [8] 97% | [5]; at 50.0 µM 97% | [6]; [8] 94% | [6]; at 50.0 µM 97.9%
